The panel holds about 83,000 compounds, 20% with a hit somewhere; the sample as a whole holds those more often.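 48-hour exposure, single concentration, 96-well plates; percent growth endpoint where 0 means no net growth. Active: below 10.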 Unmarked numbers belong to inactive results. The source made the active and inactive calls.

Common to all, as to assay: NCI-60 one-dose screen, 48 h (100 = growth as untreated, 0 = no growth, -100 = all killed)
The subject of one experiment is T-47D breast. Conditions: 10 µM unless noted.
A further experiment concerns BT-549 breast. Conditions: 10 µM unless noted.
The next experiment relates to MDA-MB-435 melanoma. The settings on record: 10 µM unless noted.
In another experiment the test system is SW-620 colon. Conditions: 10 µM unless noted.
A further experiment concerns MCF7 breast. Conditions: 10 µM unless noted.
The next experiment concerns HCT-116 colon. The settings on record: 10 µM unless noted.
For the next experiment, the system named is HCC-2998 colon. The settings on record: 10 µM.
The next experiment has as its system KM12 colon. The settings on record: 10 µM unless noted.

Take `COC(=O)[C@@H](NC(=O)[C@@H](OC)[C@@H]1Cc2cc3cc(OC4CC(OC5CC(O)C(O)C(C)O5)C(O)C(C)O4)c(C)c(O)c3c(O)c2C(=O)[C@H]1OC1CC(OC2CC(OC3CC(C)(O)C(O)C(C)O3)C(O)C(C)O2)C(O)C(C)O1)C(C)C` (stereo not given in full): the growth in the experiment with T-47D breast is 10.2%; in the experiment with BT-549 breast, -20.7% (active); in the experiment with MDA-MB-435 melanoma it was 18.9%; in the experiment on SW-620 colon it was 16.6%; in the experiment with MCF7 breast it was 6.73% (active); in the experiment on HCT-116 colon, 4.79% (active). In addition, the growth in the experiment on HCC-2998 colon was 11.2%; with KM12 colon, 4.63% (active).
`O=C(O)C1(Cc2cccc(Nc3nccs3)n2)CCC(Oc2cccc(Cl)c2F)CC1` (stereo not given): the growth was 50.9% with T-47D breast; 84.4% in the experiment on BT-549 breast; 49.6% in the experiment on MDA-MB-435 melanoma; 74.9% with SW-620 colon; 46.7% with MCF7 breast; 45% with HCT-116 colon. Moreover, the growth was 95.3% in the experiment on HCC-2998 colon and 19.3% in the experiment with KM12 colon.
Take `Cc1ccc(NC(=O)c2ccc(CN3CC[C@H](N(C)C)C3)c(C(F)(F)F)c2)cc1Nc1nccc(-c2cncnc2)n1`: the growth with T-47D breast is -58.9% (active); with BT-549 breast it was 35.9%; in the experiment on MDA-MB-435 melanoma, -18.3% (active); in the experiment with SW-620 colon it was 8.15% (active); with MCF7 breast, 7.04% (active); with HCT-116 colon, -17.4% (active). Moreover, the figures for the growth in the experiment with HCC-2998 colon and in the experiment on KM12 colon were -22.7% (active) and 10.4%, respectively.
Consider `CC(C)(C)c1cnc(CSc2cnc(NC(=O)C3CCNCC3)s2)o1`, for which the growth in the experiment with T-47D breast is -7.81% (active); in the experiment with BT-549 breast, 0.761% (active); in the experiment with MDA-MB-435 melanoma, -58.7% (active); in the experiment with SW-620 colon, 5.06% (active); in the experiment with MCF7 breast, 3.72% (active); with HCT-116 colon, 2.22% (active). For the same compound, the results for the growth in the experiment on HCC-2998 colon and with KM12 colon were 0.238% (active) and 3.58% (active), respectively.
For the compound `O=C(Nc1cccc(Cl)c1)Nc1ncc(CCNc2ncnc3ccsc23)s1`, the growth in the experiment on T-47D breast is -16.9% (active); with BT-549 breast it was 0.164% (active); with MDA-MB-435 melanoma, 12.5%; in the experiment on SW-620 colon, 62.6%; with MCF7 breast, 11.8%; in the experiment on HCT-116 colon, 17.9%. Moreover, the growth in the experiment with HCC-2998 colon is 80.1%; in the experiment on KM12 colon it was 11.4%.
Consider `CCc1nc2cc(/C=C/C(=O)NO)c(F)cc2c(=O)n1CCc1ccccc1`, for which the growth in the experiment with T-47D breast is -0.665% (active); in the experiment on BT-549 breast, 15.7%; in the experiment on MDA-MB-435 melanoma, 18.2%; in the experiment with SW-620 colon it was 18.4%; in the experiment with MCF7 breast it was 12.3%; in the experiment with HCT-116 colon, 5.15% (active). The growth with HCC-2998 colon was 37.3%; in the experiment with KM12 colon it was 15.5%.
Regarding `CS(=O)(=O)N1CCN(Cc2cc3nc(-c4cccc5[nH]ncc45)nc(N4CCOCC4)c3s2)CC1`, the growth in the experiment on T-47D breast was -21.7% (active); in the experiment on BT-549 breast, 18.2%; in the experiment on MDA-MB-435 melanoma it was 22.4%; in the experiment with SW-620 colon, 38.8%; in the experiment on MCF7 breast it was 5.28% (active); in the experiment with HCT-116 colon, 28.3%. The growth is 22.8% in the experiment with HCC-2998 colon and 16.3% with KM12 colon.
With `Cc1cc(Nc2nc(N[C@@H](C)c3ncc(F)cn3)ncc2Cl)n[nH]1`, the growth was 86.5% in the experiment with T-47D breast; 65.3% in the experiment with BT-549 breast; 77.2% with MDA-MB-435 melanoma; 58% with SW-620 colon; 63.1% in the experiment with MCF7 breast; 62.4% in the experiment with HCT-116 colon. Further, the growth was 61.4% in the experiment on HCC-2998 colon and 14.7% in the experiment with KM12 colon.
Regarding `CCc1cnn2c(NCc3ccc[n+]([O-])c3)cc(N3CCCC[C@H]3CCO)nc12`, the growth in the experiment on T-47D breast is -16.9% (active); in the experiment on BT-549 breast, -15.7% (active); in the experiment with MDA-MB-435 melanoma it was -35.4% (active); in the experiment with SW-620 colon it was -4.01% (active); with MCF7 breast it was 1.85% (active); in the experiment with HCT-116 colon it was 1.22% (active). In addition, the growth in the experiment on HCC-2998 colon was -37.3% (active); with KM12 colon it was 1.55% (active).
Take `COc1cc2cc(NCc3ccc(Cl)cc3)nc(C)c2cc1OC`: the growth is 47.1% with T-47D breast; 30.8% in the experiment with BT-549 breast; 10.9% in the experiment on MDA-MB-435 melanoma; 19.3% in the experiment on SW-620 colon; 51.8% in the experiment with MCF7 breast; 8.8% (active) in the experiment on HCT-116 colon. The growth is 27.2% in the experiment with HCC-2998 colon and 37.2% with KM12 colon.
For `COc1ccc2c(CCC(c3ccccc3)c3ccccc3)c3[n+](cc2c1OC)CCc1cc2c(cc1-3)OCO2`, the growth with T-47D breast is 5.67% (active); in the experiment with BT-549 breast it was -29.1% (active); in the experiment on MDA-MB-435 melanoma, -72% (active); in the experiment with SW-620 colon, 11.5%; with MCF7 breast, 9.86% (active); in the experiment on HCT-116 colon it was 6.81% (active). In addition, the growth was -13.7% (active) with HCC-2998 colon and -76.7% (active) with KM12 colon.
Turning to `CC(=O)CC1CCCC1c1ccc2ccccc2c1` (stereo not given), the growth in the experiment on T-47D breast is 90%; in the experiment with BT-549 breast, 109%; in the experiment on MDA-MB-435 melanoma it was 111%; in the experiment on SW-620 colon, 106%; in the experiment on MCF7 breast, 95.9%; in the experiment with HCT-116 colon, 104%. Moreover, the growth is 86.8% with HCC-2998 colon and 106% in the experiment on KM12 colon.
Take `Cn1cnc2c(F)c(Nc3ccc(Br)cc3F)c(C(=O)NOCCO)cc21`: the growth in the experiment with T-47D breast was 81.9%; with BT-549 breast it was 81.7%; in the experiment with MDA-MB-435 melanoma it was 32.5%; in the experiment with SW-620 colon, 21%; with MCF7 breast it was 87.3%; in the experiment on HCT-116 colon, 19%. Moreover, the growth with HCC-2998 colon is 0.38% (active); in the experiment on KM12 colon, 27.5%.
For the compound `C=C1C(=O)O[C@H]2[C@H]1CC/C(Cn1cc(-c3cc(C)c(C)cc3C)nn1)=C\CC[C@@]1(C)O[C@@H]21`, the growth in the experiment on T-47D breast is -46.8% (active); with BT-549 breast, -66.1% (active); in the experiment with MDA-MB-435 melanoma, -56.3% (active); in the experiment on SW-620 colon, -79.2% (active); with MCF7 breast it was -62.3% (active); in the experiment on HCT-116 colon it was -87.4% (active). In addition, the growth with HCC-2998 colon is -91.7% (active); in the experiment with KM12 colon, 14.1%.
Regarding `CNC(=O)c1cc(Oc2cccc3nc(Nc4ccc(Oc5ccccc5)cc4)ccc23)ccn1`, the growth in the experiment with T-47D breast is 43.3%; in the experiment on BT-549 breast, 57.2%; with MDA-MB-435 melanoma, 66.1%; in the experiment with SW-620 colon, 87.8%; with MCF7 breast, 43.2%; in the experiment on HCT-116 colon, 48%. Also, the growth is 94% in the experiment on HCC-2998 colon and 67.8% in the experiment with KM12 colon.
